# Results from PMC7862700, “An all-to-all approach to the identification of sequence-specific readers for epigenetic DNA modifications on cytosine”.
# Legend:
# Assay in all cases: DAPPL (digital affinity profiling via proximity ligation, sequencing); 10 mM Tris-HCl pH 7.5, 50 mM NaCl, 1 mM DTT, 4% glycerol, room temperature, 30 min; GST-TFs on glutathione beads, 16-mer random dsDNA library, 0.1% formaldehyde crosslink after washing; high values mean tight binding
# Settings in all cases: protein: recombinant; tags: N-terminal GST; dsDNA, one strand shown
# ELF4 = ELF4 (Homo sapiens, UniProt Q99607 1-663)
# Sequence of ELF4 (Q99607 whole entry, the tested form may be a part): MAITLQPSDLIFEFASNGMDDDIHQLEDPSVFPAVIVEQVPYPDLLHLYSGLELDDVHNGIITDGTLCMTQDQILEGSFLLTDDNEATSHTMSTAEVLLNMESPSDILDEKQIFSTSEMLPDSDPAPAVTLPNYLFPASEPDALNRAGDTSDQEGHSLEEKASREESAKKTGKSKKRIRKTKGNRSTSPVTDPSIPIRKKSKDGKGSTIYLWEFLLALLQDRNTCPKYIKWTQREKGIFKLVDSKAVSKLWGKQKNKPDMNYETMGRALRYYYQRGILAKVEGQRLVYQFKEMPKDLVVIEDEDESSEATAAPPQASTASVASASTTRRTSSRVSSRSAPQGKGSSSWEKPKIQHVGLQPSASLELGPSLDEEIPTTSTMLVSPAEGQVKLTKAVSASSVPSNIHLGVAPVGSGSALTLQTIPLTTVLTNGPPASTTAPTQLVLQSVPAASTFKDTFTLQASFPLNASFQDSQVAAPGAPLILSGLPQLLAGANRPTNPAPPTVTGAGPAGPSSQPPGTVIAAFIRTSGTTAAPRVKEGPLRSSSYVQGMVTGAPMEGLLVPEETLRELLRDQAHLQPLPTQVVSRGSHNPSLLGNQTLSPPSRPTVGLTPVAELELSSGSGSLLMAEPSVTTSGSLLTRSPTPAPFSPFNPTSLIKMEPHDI
# Summary of the method: (§1)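 Binding signal is each hexamer's read frequency for a factor divided by its frequency in the tag-only sample. The factors were GST-fused human transcription factors from yeast, captured on glutathione beads, DNA-barcoded and pooled with that sample. Pools were incubated with 200 nmole of a random double-stranded 16-mer DNA library in Tris/NaCl/DTT/glycerol buffer at room temperature for 30 min, then washed, crosslinked with 0.1% formaldehyde, proximity-ligated with BsaI/T4 ligase (1 h, 37 °C), PCR-amplified and sequenced on an Illumina NextSeq500.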
# ETV2 = molecular target: T1, ETV2 (Homo sapiens, UniProt O00321 1-342)
# T1 sequence: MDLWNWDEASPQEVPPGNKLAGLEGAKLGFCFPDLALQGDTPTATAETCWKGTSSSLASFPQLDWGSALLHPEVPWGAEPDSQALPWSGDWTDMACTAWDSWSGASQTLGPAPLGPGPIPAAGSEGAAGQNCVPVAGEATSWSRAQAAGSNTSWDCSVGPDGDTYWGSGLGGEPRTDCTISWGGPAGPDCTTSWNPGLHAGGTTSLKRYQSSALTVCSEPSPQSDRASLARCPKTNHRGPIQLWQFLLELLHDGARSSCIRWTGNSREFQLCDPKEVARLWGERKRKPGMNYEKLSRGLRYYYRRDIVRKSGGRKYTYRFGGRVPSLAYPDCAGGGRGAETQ
# Summary of the method: as §1
# ELF3 = molecular target: T2, ELF3 (Homo sapiens, UniProt P78545 1-371)
# T2 sequence: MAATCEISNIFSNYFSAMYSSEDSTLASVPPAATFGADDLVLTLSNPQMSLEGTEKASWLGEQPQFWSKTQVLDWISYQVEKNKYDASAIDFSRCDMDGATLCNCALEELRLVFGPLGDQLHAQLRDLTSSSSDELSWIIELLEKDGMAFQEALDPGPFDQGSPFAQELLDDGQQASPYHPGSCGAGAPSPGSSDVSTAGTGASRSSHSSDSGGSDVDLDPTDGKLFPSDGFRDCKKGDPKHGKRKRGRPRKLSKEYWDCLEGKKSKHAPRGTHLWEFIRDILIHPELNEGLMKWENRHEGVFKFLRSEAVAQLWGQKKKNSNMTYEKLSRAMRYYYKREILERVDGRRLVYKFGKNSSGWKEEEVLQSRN
# Summary of the method: as §1
# ETV1 = ETV1 (Homo sapiens, UniProt P50549 1-477)
# Sequence of ETV1 (P50549 whole entry): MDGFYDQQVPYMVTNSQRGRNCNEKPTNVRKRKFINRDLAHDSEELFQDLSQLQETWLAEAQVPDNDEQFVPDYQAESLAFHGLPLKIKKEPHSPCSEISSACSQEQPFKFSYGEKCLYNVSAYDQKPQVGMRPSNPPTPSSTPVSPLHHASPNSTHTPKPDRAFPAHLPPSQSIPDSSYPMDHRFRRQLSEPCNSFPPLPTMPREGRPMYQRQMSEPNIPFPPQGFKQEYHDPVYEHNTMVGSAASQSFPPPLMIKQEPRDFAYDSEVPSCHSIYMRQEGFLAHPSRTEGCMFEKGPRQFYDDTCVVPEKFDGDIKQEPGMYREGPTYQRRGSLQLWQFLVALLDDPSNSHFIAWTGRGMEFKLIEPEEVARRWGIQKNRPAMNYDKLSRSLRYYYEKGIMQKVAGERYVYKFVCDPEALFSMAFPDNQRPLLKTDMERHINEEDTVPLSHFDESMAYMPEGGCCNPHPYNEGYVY
# Summary of the method: as §1
# ERF = molecular target: T3, ERF (Homo sapiens, UniProt P50548 1-548)
# T3 sequence: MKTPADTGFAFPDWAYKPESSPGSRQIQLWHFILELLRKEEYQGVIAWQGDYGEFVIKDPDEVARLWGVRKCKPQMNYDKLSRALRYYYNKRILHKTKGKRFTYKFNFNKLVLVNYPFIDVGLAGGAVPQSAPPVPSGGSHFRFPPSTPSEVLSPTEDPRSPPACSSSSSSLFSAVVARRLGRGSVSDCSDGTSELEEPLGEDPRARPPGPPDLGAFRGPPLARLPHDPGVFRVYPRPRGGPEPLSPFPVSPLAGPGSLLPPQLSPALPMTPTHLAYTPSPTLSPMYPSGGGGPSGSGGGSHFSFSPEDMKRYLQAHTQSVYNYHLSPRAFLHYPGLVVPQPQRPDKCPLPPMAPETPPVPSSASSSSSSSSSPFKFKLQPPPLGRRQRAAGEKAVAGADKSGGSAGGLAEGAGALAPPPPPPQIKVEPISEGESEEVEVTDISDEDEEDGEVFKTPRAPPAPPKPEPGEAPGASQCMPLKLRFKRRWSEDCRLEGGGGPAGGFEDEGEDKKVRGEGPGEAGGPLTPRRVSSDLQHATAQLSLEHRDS
# Summary of the method: as §1
# ETV3L = molecular target: T4, ETV3L (Homo sapiens, UniProt Q6ZN32 1-361)
# T4 sequence: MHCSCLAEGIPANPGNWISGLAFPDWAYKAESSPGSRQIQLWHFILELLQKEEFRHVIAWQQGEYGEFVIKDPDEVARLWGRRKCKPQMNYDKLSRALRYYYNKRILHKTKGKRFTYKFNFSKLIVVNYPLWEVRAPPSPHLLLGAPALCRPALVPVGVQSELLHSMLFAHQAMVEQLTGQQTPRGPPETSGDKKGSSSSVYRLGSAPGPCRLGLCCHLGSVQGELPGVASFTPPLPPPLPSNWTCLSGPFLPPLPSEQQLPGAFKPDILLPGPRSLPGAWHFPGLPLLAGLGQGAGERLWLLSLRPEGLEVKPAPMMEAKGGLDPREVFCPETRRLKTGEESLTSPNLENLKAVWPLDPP
# Summary of the method: as §1
# ETS2 = molecular target: T5, ETS2 (Homo sapiens, UniProt P15036 1-469)
# T5 sequence: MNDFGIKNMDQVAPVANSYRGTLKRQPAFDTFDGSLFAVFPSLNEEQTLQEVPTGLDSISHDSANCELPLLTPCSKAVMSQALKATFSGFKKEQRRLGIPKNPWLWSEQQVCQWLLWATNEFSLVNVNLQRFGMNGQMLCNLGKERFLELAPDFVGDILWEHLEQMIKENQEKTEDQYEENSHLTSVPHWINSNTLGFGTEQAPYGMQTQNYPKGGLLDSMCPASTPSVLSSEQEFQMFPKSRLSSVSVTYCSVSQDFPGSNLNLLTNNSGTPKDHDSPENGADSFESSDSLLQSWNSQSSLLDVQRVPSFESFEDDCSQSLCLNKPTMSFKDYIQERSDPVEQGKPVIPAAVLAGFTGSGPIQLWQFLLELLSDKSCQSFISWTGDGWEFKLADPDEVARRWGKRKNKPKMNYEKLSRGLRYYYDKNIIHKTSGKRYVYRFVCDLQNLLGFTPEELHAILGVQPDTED
# Summary of the method: as §1
# ETV7 = molecular target: T6, ETV7 (Homo sapiens, UniProt Q9Y603 1-341)
# T6 sequence: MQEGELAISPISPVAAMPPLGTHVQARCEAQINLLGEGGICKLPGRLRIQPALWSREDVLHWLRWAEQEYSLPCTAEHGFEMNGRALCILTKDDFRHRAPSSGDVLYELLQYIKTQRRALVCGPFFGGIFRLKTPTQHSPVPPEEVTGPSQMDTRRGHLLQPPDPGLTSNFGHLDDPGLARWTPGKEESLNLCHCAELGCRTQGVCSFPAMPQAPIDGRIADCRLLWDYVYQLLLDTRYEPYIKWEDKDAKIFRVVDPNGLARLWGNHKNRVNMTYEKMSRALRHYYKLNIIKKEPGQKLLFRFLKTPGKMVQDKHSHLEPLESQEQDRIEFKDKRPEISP
# Summary of the method: as §1
# ETV3 = molecular target: T7, ETV3 (Homo sapiens, UniProt P41162-2 1-143)
# T7 sequence: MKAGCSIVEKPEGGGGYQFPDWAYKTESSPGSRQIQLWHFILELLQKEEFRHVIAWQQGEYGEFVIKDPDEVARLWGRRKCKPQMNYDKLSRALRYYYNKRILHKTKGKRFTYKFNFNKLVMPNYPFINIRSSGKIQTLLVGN
# Summary of the method: as §1
# ETV6 = ETV6 (Homo sapiens, UniProt P41212 1-452)
# Sequence of ETV6 (P41212 whole entry): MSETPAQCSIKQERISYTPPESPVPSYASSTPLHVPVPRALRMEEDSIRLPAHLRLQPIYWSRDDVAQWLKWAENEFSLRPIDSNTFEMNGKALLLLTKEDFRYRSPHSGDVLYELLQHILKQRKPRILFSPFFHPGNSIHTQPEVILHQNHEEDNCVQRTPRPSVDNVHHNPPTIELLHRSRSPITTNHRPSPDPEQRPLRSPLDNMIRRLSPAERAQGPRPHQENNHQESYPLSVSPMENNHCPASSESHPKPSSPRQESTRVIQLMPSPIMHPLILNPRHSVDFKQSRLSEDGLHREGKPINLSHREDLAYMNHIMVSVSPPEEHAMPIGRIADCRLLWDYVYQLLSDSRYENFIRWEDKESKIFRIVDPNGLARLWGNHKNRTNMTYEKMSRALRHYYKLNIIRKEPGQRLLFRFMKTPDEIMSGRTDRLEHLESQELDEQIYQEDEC
# Summary of the method: as §1
sequence,measurement,setting,value
ACGACC,binding signal,ELF4,"1.26 fold enrichment (6-mer frequency, TF over GST control)"
same,binding signal,ETV2,"1.34 fold enrichment (6-mer frequency, TF over GST control)"
same,binding signal,ELF3,"1.25 fold enrichment (6-mer frequency, TF over GST control)"
same,binding signal,ETV1,"1.2 fold enrichment (6-mer frequency, TF over GST control)"
same,binding signal,ERF,"1.11 fold enrichment (6-mer frequency, TF over GST control)"
same,binding signal,ETV3L,"1.18 fold enrichment (6-mer frequency, TF over GST control)"
same,binding signal,ETS2,"1.15 fold enrichment (6-mer frequency, TF over GST control)"
same,binding signal,ETV7,"1.18 fold enrichment (6-mer frequency, TF over GST control)"
same,binding signal,ETV3,"1.24 fold enrichment (6-mer frequency, TF over GST control)"
same,binding signal,ETV6,"1.19 fold enrichment (6-mer frequency, TF over GST control)"
